# PubChem BioAssay AID463173 (ICCB-Longwood Screening Facility, Harvard Medical School, 2010)
# Hit rate of the full screen: of about 52,000 compounds, about 1,700 (3.3%) were called active. The sample holds actives, similar compounds and a random draw of the others, so the mix is not that of the screen. Unmarked numbers belong to inactive results. Cut-off read from the data, not from the text of the source: active = survival mostly below about 52% (no sharp cut-off); inactive = mostly above about 56%.
# System: Wild type
# Experiment: growth inhibition of S. aureus wild type versus tarO mutant, primary screen, teichoic acid synthesis inhibitors, RN4220, OD600 (AID 463173)
# Details: S. aureus RN4220 wild type/DeltatarO growth, OD600, 18 h, hits give low values, screened at 18.75 µg/mL (by protocol)
row,Structure (SMILES),survival
1,CC(C)c1ccc(NS(=O)(=O)c2ccc3[nH]cc(C(=O)NC4CCCCC4)c(=O)c3c2)cc1,13%
2,CCOc1ccc(NCc2n[nH]c(=S)n2-c2ccc(C)cc2)cc1,122%
3,O=C(Nc1ccccc1C(=O)OCc1cc(=O)n2ccsc2n1)c1ccccc1Cl,75%
4,CCCn1c2ccccc2c2cnn(CC(=O)N3CCN(c4ccccc4F)CC3)c(=O)c21,-6% (active)
5,O=C(Cc1ccc(Cl)cc1)NCCc1csc2nc(-c3ccccc3F)nn12,69%
6,COc1ccc(CCNC(=O)c2nc(SCc3ccc(F)cc3)ncc2Cl)cc1OC,86%
7,Cc1ccc(C(c2sc3nc(-c4ccco4)nn3c2O)N2CCN(Cc3ccccc3)CC2)cc1 (stereo unspecified),121%
8,Cc1nn(CC(=O)Nc2ccc(C(C)C)cc2)c(=O)c2c(C)n(-c3ccc(Cl)cc3)nc12,90%
9,COc1ccccc1CNC(=O)CSc1ncc2c(n1)-c1ccc(Cl)cc1N(Cc1ccccc1)S2(=O)=O,0% (active)
10,O=C(Nc1ccc2[nH]c(=O)c(=O)[nH]c2c1)c1cccc(F)c1,140%
11,Cc1ccc(NS(=O)(=O)c2ccc3[nH]c4c(c3c2)CCCCC4)cc1,84%
12,Cc1ccc(-n2ncc3c(NCCCc4ccccc4)ncnc32)cc1,69%
13,CCOc1ccc(CNS(=O)(=O)c2c(C(=O)N3CCC(C)CC3)c(C)n(C)c2C)cc1OC,71%
14,COc1ccc(C(CC(=O)Nc2cc(OC)c(OC)c(OC)c2)N2Cc3ccccc3C2=O)cc1 (stereo unspecified),65%
15,O=C(CC1N=C2c3ccccc3N=C(SCC(=O)Nc3cccc(Cl)c3)N2C1=O)NCc1cccs1 (stereo unspecified),82%
16,CCC1CCCCN1S(=O)(=O)c1cc2c3c(c1)CC(=O)N3CCC2 (stereo unspecified),95%
17,COc1ccc(N2CC(NC(=O)c3cc4ccccc4o3)CC2=O)cc1OC (stereo unspecified),70%
18,Cc1cc(C)c(NC(=O)CN2c3ccccc3S(=O)(=O)c3ccccc32)c(C)c1,124%
19,COc1ccc(CCNC(=O)CCCCn2c(=O)c3ccccc3n(Cc3ccc(Cl)cc3)c2=O)cc1OC,105%
20,CC1CCN(CC2CCN(C(=O)NCc3ccc(F)cc3)CC2)CC1,78%
21,O=C(Cn1ncc2c([nH]c3ccccc32)c1=O)NCc1cccc(Cl)c1,-3% (active)
22,Cc1cccc(Cn2nc(C)n3c(cc4cc(C)ccc43)c2=O)c1,79%
23,COC(=O)c1cc2c(ccn2-c2ccc(F)cc2)n1Cc1ccccc1,88%
24,CCc1nn(CC(=O)Nc2ccc(NC(C)=O)cc2)c(=O)c2cc3sccc3n12,86%
25,COc1ccc(N2CCN(C(CNC(=O)C(=O)NCCc3ccccc3)c3cccnc3)CC2)cc1 (stereo unspecified),84%
26,O=C(CS(=O)(=O)c1cccc2nsnc12)NCc1ccccc1Cl,136%

row,Structure (SMILES),survival
1,Cc1sc2c(c1C)c(=O)n(CCc1ccccc1)c(=O)n2Cc1ccc(F)cc1,50%
2,Cc1ccc(-n2cccn2)cc1,113%
3,COc1ccc(S(=O)(=O)c2cc3cc(C(C)(C)C)cc(O)c3oc2=O)cc1,10% (active)
4,CCOc1ccccc1CNC(=O)Cn1c(-c2ccccc2)cc(C(C)=O)c1C,67%
5,CCn1nc(CC(=O)Nc2nnc(CC(=O)N3CCCC3)s2)c2ccccc2c1=O,95%
6,COc1ccccc1Nc1nc2ccc(Cl)cc2nc1-n1nc(C)cc1C,138%
7,CCCCc1nc2ccccc2n2c(-c3ccc(OC)cc3)c3c(=O)n(C)c(=O)n(C)c3c12,52%
8,Cc1ccc(Cn2c(CO)cnc2SCC(=O)Nc2ccc(C)c(Cl)c2)cc1,-6% (active)
9,COc1ccc(OCC(=O)OCc2cc(=O)n3nc(-c4cccs4)sc3n2)cc1,87%
10,CCc1nn2c(=O)cc(COC(=O)C(CC)c3ccccc3)nc2s1 (stereo unspecified),73%
11,CCNC(=O)c1cnc2c(-c3ccccc3)c(C)nn2c1C,0% (active)
12,Cc1ccc(C2=Nc3ccccc3N(CC(=O)Nc3ccccc3F)C(=O)C2)cc1C,83%
13,Cc1cc(=O)n(Cc2ccc(Cl)cc2)c2c1c(C)nn2-c1ccccc1,131%
14,COc1ccc(-c2c3c(=O)n(C)c(=O)n(C)c3c3n2-c2ccccc2NC3c2ccc(OC)cc2)cc1 (stereo unspecified),8% (active)
15,CCN(CC)CCCNC(=O)c1ccc2c(c1)sc1nc(-c3ccc(C)cc3)cn12,8% (active)
16,Cc1ccc(CCNC(=O)c2nn(C)c3c2CSc2ccccc2-3)cc1,90%
17,COc1ccc(OCCCCn2c(-c3ccc(Cl)cc3)nc3ccccc3c2=O)cc1,38%
18,Cc1ccccc1-c1ccnc2c(-c3ccc(F)cc3)c(C)nn12,-13% (active)
19,COc1ccc(-c2cc(C(=O)Nc3c(Cl)cccc3Cl)no2)cc1OC,79%
20,COc1cccc(C(=O)Nc2cc(-c3ccccc3)nn2-c2ccccc2)c1,69%
21,CCOc1ccc(NC(=O)c2oc3ccccc3c2NC(=O)C2CCCCC2)cc1,84%
22,Cc1ccc(-c2nc3cc(C(C)C)ccc3o2)cc1NC(=O)c1cccs1,72%
23,CC(C)/C=N/NC(=O)c1ccc2c(c1)NC(=O)C(C)(C)O2,108%
24,CCCOc1cccc(C(=O)Nc2ccc(-c3nc4ccccc4s3)c(Cl)c2)c1,65%
25,Nn1cnnc1SCC(=O)N(C1CCCCC1)C1CCCCC1,107%
26,O=C(c1ccc2c(c1)N(Cc1ccccc1)C(=O)c1ccccc1S2(=O)=O)N1CCc2ccccc21,87%

row,Structure (SMILES),survival
1,CCCCOC(=O)CSc1ncnc2sc3c(c12)CCC(C)C3 (stereo unspecified),15% (active)
2,Cc1nn(C(=O)c2cccc(F)c2)c(C)c1S(=O)(=O)N1CCCCCC1,84%
3,N#Cc1ccccc1Cn1c(SCC(=O)NCc2ccccc2)nc2ccccc21,75%
4,CCCCCCSc1nc(N)c2c3c(sc2n1)CCCC3C (stereo unspecified),-2% (active)
5,Cc1cc(C)n2c(SCC(=O)N(C)C3CCCCC3)nnc2n1,101%
6,CC1CC(C)CN(C(=O)c2ccc(Cl)cc2)C1 (stereo unspecified),117%
7,Cc1ccc(Cn2cc(S(=O)(=O)c3cccc(Cl)c3)c(=O)c3cc(F)c(N4CCOCC4)cc32)cc1,87%
8,CC(C)C(NS(=O)(=O)c1cccc2cccnc12)C(=O)Nc1ccc(OC(F)(F)F)cc1 (stereo unspecified),100%
9,COc1ccc(CNC(=O)c2cccn2-c2nnc(N3CCCC3)s2)c(OC)c1,81%
10,Cc1cccc(-c2noc(-c3ccc(N4CCN(C)CC4)c([N+](=O)[O-])c3)n2)c1,-3% (active)
11,Cc1ccc(OCCn2c(C3CC(=O)N(Cc4ccc(F)cc4)C3)nc3ccccc32)c(C)c1 (stereo unspecified),-15% (active)
12,COc1ccc(-c2nc3cc(N=Cc4ccccc4O)ccc3o2)cc1,111%
13,Cc1ccc2c(c1)cc1c(=O)n(Cc3ccc(Cl)cc3)nc(C)n12,97%
14,COc1ccc(OC)c(S(=O)(=O)Nc2cc3c(C(C)=O)c(C)oc3c3ccccc23)c1,69%
15,CCN(Cc1ccccc1)S(=O)(=O)c1ccc(F)c(C(=O)Nc2cc(C)ccc2OC)c1,120%
16,O=C(CSc1nccn1Cc1ccc(Cl)cc1)Nc1nc2ccccc2s1,0% (active)
17,COc1ccc(C)cc1NC(=O)Cn1c(=O)oc2cc(S(=O)(=O)N3CCCCC3)ccc21,94%
18,COc1cc([N+](=O)[O-])ccc1NC(=O)N1CCN(c2cc(-c3noc(C)n3)ccc2C)CC1,78%
19,Cc1ccc(-n2nnnc2CNC(=O)c2ccc(F)cc2)cc1C,124%
20,O=C(Cn1c(=O)nc(-c2ccccc2)c2cc(Cl)ccc21)NCCc1ccccc1,69%
21,Cc1cc(NC(=O)c2cccnc2)cc(-c2nc3cc(Cl)ccc3o2)c1O,157%
22,CCOCCCNC(=O)c1ccc2c(=O)n(CCc3ccccc3)c(=O)[nH]c2c1,79%
23,COc1ccc(OCc2nc3ccccc3n2Cc2ccc(C(C)(C)C)cc2)cc1,0% (active)
24,COc1ccc(NS(=O)(=O)c2ccc3c(c2)[C@H]2C=CC[C@H]2[C@@H](c2ccc(C(=O)O)cc2)N3)cc1,68%
25,CCOc1ccccc1C(=O)Nc1cccc2ccc(C)nc12,49%
26,CCOC(=O)c1ccc(NC(=O)c2cnc3c(-c4ccc(F)cc4)c(C)nn3c2C)cc1,120%

row,Structure (SMILES),survival
1,COc1ccc(CCNC(=O)CN(c2cc(C(F)(F)F)ccc2Cl)S(C)(=O)=O)cc1,68%
2,O=C(NCc1ccc(F)cc1)c1cc(-c2ccc(Cl)cc2)n[nH]1,94%
3,COc1ccccc1N1CCN(c2ncnc3c2nnn3C)CC1,129%
4,COc1ccc(-c2cc(C(=O)Oc3cccc(C)c3)c3cc(C)ccc3n2)cc1,19%
5,COC(=O)c1cc(-c2ccccc2)sc1N,116%
6,O=C(CCSCc1ccccc1Cl)NCc1ccc(F)cc1Cl,0% (active)
7,CCCCN(CCCNC(=O)c1cc(Nc2ccc(OC)c(OC)c2)nc2ccccc12)Cc1ccccc1,79%
8,Fc1ccc(Cn2c(-c3cccc(Br)c3)nc3ccccc32)cc1,120%
9,Fc1ccc(-c2cc(C(F)(F)F)nc(NCc3ccccc3)n2)cc1,93%
10,O=C(CSc1nc(=O)n(Cc2ccco2)c2c1CCC2)Nc1cccc(F)c1,72%
11,Cc1ccc(-c2nc(N3CCCC(C)C3)c3ccccc3n2)cc1 (stereo unspecified),-2% (active)
12,Cn1c(-c2ccccc2)cnc1NCc1ccccc1O,60%
13,Cc1ccc(C)c(N2CCN(c3nc4ccccc4n4c(C)nnc34)CC2)c1,87%
14,Cc1ccc(C(=O)Nc2c(C)nc3ccccn3c2=O)cc1,88%
15,CCSc1nc(NC(C)=O)nn1C(C)=O,103%
16,CN(C)c1ccc(C(CNS(=O)(=O)c2ccc(Cl)cc2)N2CCOCC2)cc1 (stereo unspecified),10% (active)
17,O=C(CSc1nc2ncccc2o1)Nc1cccc(C(F)(F)F)c1,-3% (active)
18,COc1cc(NC(=O)Nc2nnc(N3CCCCCC3)s2)cc(OC)c1,78%
19,COc1ccc(CNc2nc(-c3ccc(OC)c(OC)c3)cc(C(F)(F)F)n2)cc1,27%
20,CCCOc1ccc(C(=O)Nc2ccc3nn(-c4ccc(OC)c(Cl)c4)nc3c2)cc1,145%
21,Cc1coc2c(C)c3oc(=O)c(CCC(=O)NCCc4ccccc4)c(C)c3cc12,84%
22,O=C(Cn1nc(-c2ccccc2)c2c(c1=O)CCCC2)Nc1ccc(F)c(Cl)c1,44%
23,CCOc1ccc(-n2c(C)nc3cc(C(=O)NCCC4=CCCCC4)ccc32)cc1,-6% (active)
